# Screening data deposited in PubChem by National Center for Advancing Translational Sciences (NCATS).
# TRPML1 inh: qHTS for Inhibitors of the Human Mucolipin Transient Receptor Potential 1 (TRPML1); TRPML1-inducible cells, Ca2+ dye fluorescence, FDSS; hits give low values; inhibition of EC80 agonist-evoked calcium signal; activity change, negative = inhibition, % (no concentration beside the values); Mucolipin-1 (Homo sapiens), Q9GZU1; AID 624415, 2012; actives 0.02% (n = 390,000); in the data active means activity change below about -50%; inconclusive means between about -30% and that limit;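 further: stimulus is agonist 54-4 at its EC80 concentration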
#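 Tet-induced TRPML1-DL cells loaded with Ca8 no-wash calcium dye were read kinetically on FDSS. Compound addition was followed by EC80 agonist 54-4 (4 uM final); inhibition was read over 110 s.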
# TRPML1 ag: qHTS for Agonists of the Human Mucolipin Transient Receptor Potential 1 (TRPML1); actives 0.12% (n = 410,000); TRPML1-expressing cells, Ca2+ dye fluorescence, FDSS; activation, % (no concentration beside the values); in the data active means activation above about 50%; inconclusive means mostly about 30% to 49%
#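 Agonist activity was taken from a 110 s kinetic Ca2+ dye read on the FDSS after pinning compounds onto TRPML1-DL cells. The cells were seeded at 1,500/well with Tet inducer, incubated about 16 h, then dye-loaded at room temperature.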
# TRPV1 agonist: HTS Assay for Compounds that Act as Agonists of the Vanilloid Receptor 1. actives 0.19% (n = 320,000). Transient receptor potential cation channel subfamily V member 1 (Homo sapiens), Q8NER1. activation, % at 8.33 µM. TRPV1-expressing cells, Fluo-8 calcium influx, agonist mode. AID 540275, 2011; in the data active means activation above about 80%; inconclusive means between about 30% and that limit
# Target sequence (Q8NER1 whole entry, looked up): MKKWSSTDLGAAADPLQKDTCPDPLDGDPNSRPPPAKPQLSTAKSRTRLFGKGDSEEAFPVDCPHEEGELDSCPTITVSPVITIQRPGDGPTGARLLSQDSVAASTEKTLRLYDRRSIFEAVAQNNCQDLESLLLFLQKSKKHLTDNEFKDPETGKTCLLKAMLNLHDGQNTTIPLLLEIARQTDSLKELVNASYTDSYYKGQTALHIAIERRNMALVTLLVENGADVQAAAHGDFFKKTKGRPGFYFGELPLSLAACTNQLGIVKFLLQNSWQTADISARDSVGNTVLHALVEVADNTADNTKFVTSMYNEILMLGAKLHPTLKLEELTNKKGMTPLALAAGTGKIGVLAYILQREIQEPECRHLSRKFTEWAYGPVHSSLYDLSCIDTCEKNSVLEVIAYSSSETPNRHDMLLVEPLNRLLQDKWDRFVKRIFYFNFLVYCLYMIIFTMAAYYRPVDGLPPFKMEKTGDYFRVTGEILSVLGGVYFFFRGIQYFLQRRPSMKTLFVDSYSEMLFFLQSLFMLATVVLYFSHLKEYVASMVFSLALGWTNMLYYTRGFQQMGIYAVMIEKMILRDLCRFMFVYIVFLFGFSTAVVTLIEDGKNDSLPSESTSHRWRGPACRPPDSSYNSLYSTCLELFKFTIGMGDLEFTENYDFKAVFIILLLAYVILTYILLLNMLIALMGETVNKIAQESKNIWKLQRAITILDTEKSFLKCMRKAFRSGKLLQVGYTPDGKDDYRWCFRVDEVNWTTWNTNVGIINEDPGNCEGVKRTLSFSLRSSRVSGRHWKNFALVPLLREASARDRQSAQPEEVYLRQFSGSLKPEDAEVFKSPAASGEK
#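 TRPV1-expressing cells were cultured overnight at 35.5C and loaded with Fluo-8 calcium dye for 40 to 90 min at room temperature. After a 10 s baseline, compound was added and calcium influx was read kinetically for 3 min (ex 480/em 520 nm).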
# LDHA block: qHTS assay for inhibitors of human lactate dehydrogenase; L-lactate dehydrogenase A chain (Homo sapiens), P00338; purified LDHA, NADH/diaphorase-resazurin fluorescence; hits give low values; activity change, % (values are at about 110 or 230 µM); actives 0.15% (n = 480,000); in the data active means activity change below about -30%; inconclusive means mostly about -25% to -30%
#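 LDH5 2 nM; NADH 0.06 mM, pyruvate 0.2 mM; 200 mM Tris pH 7.4, EDTA, Tween-20; 5 min RT. Detection: diaphorase 0.133 mg/mL + resazurin 37 µM, fluorescence ex540/em590 at 0 and 20 min; normalized to enzyme-free and DMSO wells.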
# TRPV1 PAM: HTS Assay for Compounds that Act as Potentiators of the Vanilloid Receptor 1; Transient receptor potential cation channel subfamily V member 1 (Homo sapiens), Q8NER1; TRPV1-expressing cells, Fluo-8 calcium influx, capsaicin EC20 potentiation; potentiation, % at 8.33 µM; actives 0.02% (n = 320,000); in the data active means potentiation above about 80%; inconclusive means between about 30% and that limit
#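 TRPV1-expressing cells were cultured overnight at 35.5C and loaded with Fluo-8 calcium dye for 40 to 90 min at room temperature. After a 10 s baseline, compound was added and calcium influx was read kinetically for 3 min (ex 480/em 520 nm).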
# A number is an active result; - = inactive; ? = inconclusive; . = no result shown. Shown are actives, neighbours in structure and some others; about 0.41% of the full set was active somewhere.
SMILES,TRPML1 inh,TRPML1 ag,TRPV1 agonist,LDHA block,TRPV1 PAM
CC(C)(C)c1ccc(C(=O)Nc2ccc(S(N)(=O)=O)cc2)cc1,-,-,86,-,-
Cc1ccc(S(=O)(=O)N(CC(=O)N2CCN(C(=O)c3ccco3)CC2)Cc2ccco2)cc1C,.,.,.,-,.
CC(=O)N=c1nc(-c2ccccc2)n(-c2ccccc2)s1,.,-,.,-32,.
Cc1cccc(C(C)n2nnc3ccccc32)c1O (stereo not drawn),-,-,-,-,86
CN(C)c1ccc(N=Nc2ccc(/C=C/c3ccnc4ccccc34)cc2)cc1,.,124.1,.,-,.
CC(C)Oc1ccc(NC(=O)c2ccncc2)cc1,-,-,86,-,-
CN(C)c1ccc(/C=C/c2ccnc3ccc(Cl)cc23)cc1,.,-,.,-,.
O=C(Nc1c(-c2ccccc2)nc2ccccn12)c1ccccc1,-,-,-,-,-
CCOc1ccc(C(=O)N/N=C/c2ccc(-c3ccc(S(=O)(=O)Nc4ncccn4)cc3)o2)cc1,-,-,-,-,-
CC1=CC(C)(C)N(C(=O)CN2C(=O)c3ccccc3C2=O)c2ccc(C)cc21,-,61,-,-,-
COc1cccc(OC)c1NC(=O)CN1CCN(C)CC1,-,-,-,-32,-
COc1cccc(C(=O)Nc2ccc3ccccc3c2)c1,-,-,-,-,-
CC(Nc1nc(-c2ccc(Cl)cc2)cs1)c1nc2cc(Cl)c(N3CCCCC3)cc2n1CCOCCO (stereo not drawn),-,-,.,-,.
Cc1ccccc1/C=C/C(=O)c1cc2ccccc2o1,.,.,.,-,.
CCCCN(C)C1=CC2=CC(=C(C#N)C#N)CCC2CC1 (stereo not drawn),-64,125,101,-,-
CN1CCCc2cc(/C=C/c3ccnc4ccccc34)ccc21,.,52.5,.,.,.
O=C(NCc1cccnc1)c1ccccc1NS(=O)(=O)c1ccc2[nH]c(=O)[nH]c2c1,.,.,.,-,.
COc1cc(/C=C2/SC(=S)N(Cc3ccccc3)C2=O)ccc1OCC(=O)O,-,-,-,-,-
CN(C)c1ccc(/C=C/c2ccnc3ccc(Br)cc23)cc1,.,54.5,.,-,.
COc1cccc(/C=C/C(=O)Nc2ccc3[nH]c(=O)[nH]c3c2)c1,-,-,93,-,-
Cc1cc(CNC(=O)c2cc(Br)ccc2Cl)nn1C,-,-,-,-,-
Nc1ccc2c(c1)Cc1cc([N+](=O)[O-])ccc1-2,-,?,-,-,-
S=c1[nH]nc(-c2ccc(Br)cc2)n1-c1ccc(Br)cc1,.,.,-,-,-
Cc1c(-c2ccccc2)[nH]c2ccc(Cl)cc12,.,.,.,-,.
O=C(c1ccc(Cl)s1)N1CCN(c2cccc(C(F)(F)F)c2)CC1,.,.,.,-,.
SMILES,TRPML1 inh,TRPML1 ag,TRPV1 agonist,LDHA block,TRPV1 PAM
Cc1cccc(C(=O)NC(Nc2cccc3ccccc23)C(Cl)(Cl)Cl)c1 (stereo not drawn),.,.,.,-,.
CC1c2ccsc2CCN1C(=O)c1n[nH]c(=O)c2ccccc12 (stereo not drawn),.,.,.,-,.
COc1cc(C=O)c(-c2ccccc2)cc1OC,.,.,.,-,.
CCN(C(=O)c1ccco1)c1nc(-c2ccccc2)cs1,.,.,.,-34,.
COc1ccc(C(=O)Nc2ccc3ccccc3c2)cc1,-,-,96,-,-
O=C(Nc1c(-c2ccccc2)nc2ccccn12)c1cccc(F)c1,-,-,-,-31,-
O=c1[nH]c2ccccc2nc1/C=C(\O)c1cccs1,-,79,?,-,-
N#C/C(=C/c1ccc(N2CCCCC2)o1)C(=O)Nc1ccc(Cl)cc1,-,61,?,-,-
CCCCCCCCC(=O)N/N=C(\C)c1ccc(O)cc1O,-,-,-,-,-
COc1cc(/C=N/NC(=O)CNc2cccc(C(F)(F)F)c2)ccc1OC(=O)c1ccccc1F,.,.,.,-32.2,.
O=C(c1nc(-c2cccnc2)no1)N1CCN(c2ccc(F)cc2)CC1,.,.,.,-32.9,.
COc1ccccc1N1CCN(c2nccnc2SCC(=O)Nc2ccc(F)cc2F)CC1,.,.,.,-,.
CC(=O)N1CCN(C(=O)c2ccc(-c3cccc(C(F)(F)F)c3)o2)CC1,-,-,-,-,-
COc1cccc(-c2nc(SCc3cc(=O)c4cc(C)c(C)cc4[nH]3)n[nH]2)c1,.,.,.,-,.
COc1ccc(NC(=O)C2(c3ccc(NC(=O)c4ccc(C)cc4)cc3)CCCC2)cc1,-,-,-,-,-
CCc1ccc(C(N)CC(=O)OC)cc1 (stereo not drawn),.,.,.,-,.
Cc1nc(Nc2cccc(Cl)c2)c2oc3ccccc3c2n1,-,-,85.8,-,-
CCN1/C(=C/C(C)=O)Sc2ccc(OC)cc21,-,-,-,-,-
CCC(C)Sc1cccc(-c2nc3ccc(Cl)cn3c2NCc2ccccc2)c1 (stereo not drawn),-,-,87,-,-
CCC(C)c1ccc(NC(=O)COC(=O)CCNC(=O)c2ccco2)cc1 (stereo not drawn),-,-,-,-,-
Cc1ccccc1C(=O)NCCc1sc2nc(-c3ccc(F)cc3)nn2c1C,.,.,.,-,.
CN(C)c1ccc(/C=C2/C[N+](C)(C)C/C(=C/c3ccc(N(C)C)cc3)C2=O)cc1,-,-,.,-,.
C[C@@H]1CN([C@H](C)CO)C(=O)CCCn2nncc2CO[C@H]1CN(C)C,-,-,.,-33,.
Cc1ccc(-c2nc(CS(=O)Cc3ccccc3)co2)cc1 (stereo not drawn),.,.,.,-,.
O/C(=C\c1nc2ccccc2[nH]1)c1cccs1,-,-,-,-,-
SMILES,TRPML1 inh,TRPML1 ag,TRPV1 agonist,LDHA block,TRPV1 PAM
CCNC(=S)N1CCC(C(=O)c2ccc(Cl)cc2)CC1,-,-,81,-,-
Cn1c(=O)c2c(nc3sccn32)n(C)c1=O,-,-,-,-,88
C(=C\c1ccnc2ccccc12)/c1ccc(N2CCN(c3ccc(/C=C/c4ccnc5ccccc45)cc3)CC2)cc1,.,-,.,-,.
Cc1ccc(Cl)cc1NC(=O)c1cc(=O)[nH]c2ccc(S(=O)(=O)N3CCOCC3)cc12,.,.,.,-,.
CC(C)n1ncc2c(C(=O)Nc3ccc(S(N)(=O)=O)cc3)cc(C3CC3)nc21,-,-,81,-,-
CC(C)c1nnc(N2C(=O)C(O)=C(C(=O)c3cccs3)C2c2ccccc2)s1 (stereo not drawn),-,?,103,-,-
COc1ccccc1-c1ccc([C@@H]2C[C@H]3[C@H](CON3C)CN2C(=O)c2ccco2)cc1,-,-,.,-32,.
COc1ccc(-c2nc(-c3ccc(Br)o3)no2)cc1,-,-,-,-,-
